This is a sample that favours compounds with a hit; in the whole collection about 10% have one here.
G9a inh: qHTS Assay for Inhibitors of Histone Lysine Methyltransferase G9a. G9a H3K9 monomethylation, AlphaScreen, 2 h. Potency, µM (top dose mostly 102 µM), for the others: top-dose activity, negative = inhibition, hits mostly inhibitors. hit rate 8.8% among 350,000. AID 504332, 2011; further: potency means the concentration at half of the fitted maximal effect; on the % scale 0 is the no-effect control and ±100 the full control effect; nearly all actives have a fitted effect of over 75% in size
Target sequence (Q96KQ7 913-1193 limits assumed): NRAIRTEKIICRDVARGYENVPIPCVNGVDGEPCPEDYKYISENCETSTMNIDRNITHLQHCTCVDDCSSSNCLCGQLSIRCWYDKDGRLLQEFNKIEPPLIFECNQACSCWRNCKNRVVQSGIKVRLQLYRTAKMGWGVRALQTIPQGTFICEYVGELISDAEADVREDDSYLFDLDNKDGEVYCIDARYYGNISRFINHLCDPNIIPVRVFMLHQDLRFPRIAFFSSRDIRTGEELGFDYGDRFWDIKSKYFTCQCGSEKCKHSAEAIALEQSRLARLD
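AlphaScreen read-out: biotin-H3K9 peptide (500 nM) methylation by 20 nM enzyme with 20 uM SAM, 2 h at room temperature after 15 min compound preincubation; anti-monomethyl H3K9 antibody plus donor/acceptor beads, 10 min dark.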
Six1-Eya2 blk: qHTS Assay for Inhibitors of the Six1/Eya2 Interaction | activity change, % (test concentration not listed) | hit rate 0.56% among 360,000 | Homeobox protein SIX1 (Homo sapiens) + Protein phosphatase EYA2 (Homo sapiens), … | AlphaScreen GST-Six1/His-Eya2 binding, biochemical; stronger effect = lower value | AID 651725, 2012; in the data active means activity change below about -65%; inconclusive means mostly about -30% to -63%; further: on the % scale 0 is the no-effect control and ±100 the full control effect
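AlphaScreen with GST-Six1 and His-Eya2 (5X mix: 250 nM and 500 nM), glutathione donor and nickel acceptor beads; buffer 50 mM Tris pH 8.0, 300 mM NaCl, 1 mM TCEP; 1 h at 37 C in the dark.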
BAZ2B block: qHTS Assay for Inhibitors of BAZ2B | AID 504333, 2011 | AlphaScreen BAZ2B-H3K14Ac peptide displacement | hit rate 4.4% among 360,000 | Bromodomain adjacent to zinc finger domain protein 2B (Homo sapiens), Q9UIF8 | Potency, µM (series often up to 114 µM), without a hit: at the top dose activity change, negative = inhibition, most hits filed as inhibitors; further: potency means the concentration at half of the fitted maximal effect; on the % scale 0 is the no-effect control and ±100 the full control effect; nearly all actives have a fitted effect of over 60% in size
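Compounds, titrated to a top concentration of 110 uM, were incubated 30 min at room temperature with preformed BAZ2B/acetyl-K14 H3 peptide complex (50 nM each). Proximity signal was measured by AlphaScreen after 20 min with beads.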
JMJD2A Tudor: qHTS Assay for Inhibitors of JMJD2A-Tudor Domain; Lysine-specific demethylase 4A (Homo sapiens), O75164; AlphaScreen JMJD2A-Tudor / H3K4me3 peptide binding; Potency, µM (doses to about 114 µM), for the others: at the top dose activity change, negative = inhibition, most hits filed as inhibitors; hit rate 4.4% among 390,000; further: potency means the concentration at half of the fitted maximal effect; on the % scale 0 is the no-effect control and ±100 the full control effect; nearly all actives have a fitted effect of over 50% in size
CtBP-E1A inh: qHTS Assay for Inhibitors of the CtBP/E1A Interaction | activity change, % (test concentration not listed) | CtBP / adenovirus E1A interaction (AlphaScreen) | hit rate 0.49% among 340,000 | AlphaScreen GST-E1A/His-CtBP binding, 1536-well; stronger effect = lower value; in the data active means activity change below about -65%; inconclusive means mostly about -30% to -63%; further: on the % scale 0 is the no-effect control and ±100 the full control effect
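Steps: dispense buffer (Tris pH 8.0, NaCl 300 mM, TCEP 1 mM, BSA, Tween 20); add 5X protein mix (GST-E1A, His-CtBP, 125 nM each); pin 23 nL compound; 2 h at 37 °C, dark; add 5X beads (50 ug/mL); 1 h; read.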
HP1b binding inh: HTS for Inhibitors of HP1-beta Chromodomain Interactions with Methylated Histone Tails; AlphaScreen HP1-beta / biotin-H3K9me3 peptide binding; Chromobox protein homolog 1 (Homo sapiens), P83916; hit rate 0.56% among 390,000; Potency, µM (top dose mostly 114 µM), for the others: at the top dose activity change, negative = inhibition, usual class: inhibitors; further: potency means the concentration at half of the fitted maximal effect; nearly all actives have a fitted effect of over 70% in size
Target sequence (P83916 whole entry, looked up): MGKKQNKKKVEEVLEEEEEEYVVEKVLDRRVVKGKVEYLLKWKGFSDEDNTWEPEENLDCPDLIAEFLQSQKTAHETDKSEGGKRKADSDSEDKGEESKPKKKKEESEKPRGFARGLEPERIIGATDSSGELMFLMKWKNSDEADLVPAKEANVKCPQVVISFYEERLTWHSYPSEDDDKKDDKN
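HP1-beta protein (50 nM final) preincubated 30 min at room temperature with biotinylated H3(1-18)K9me3 peptide (50 nM) in PBS pH 7.4, 0.01% Tween-20, then compound added for 30 min. AlphaScreen streptavidin donor/nickel chelate acceptor beads (10 ug/mL final), 30 min dark, luminescence read.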
* marks the source's active call; other numbers are inactive results; ? = inconclusive; · = no result given; ! = not confirmed by another sample; [ ] = remark or other dose. Unless noted, the call rests on the fitted dose curve; in most records, active means well fitted inhibition curve with a large enough effect; inconclusive means small, poorly fitted or top-dose-only effect; inactive means no such curve, though single readings can be large or run the other way.

SMILES	G9a inh	Six1-Eya2 blk	BAZ2B block	JMJD2A Tudor	CtBP-E1A inh	HP1b binding inh
COC(=O)c1cc2sc(C)cc2n1CC(=O)Nc1ccc(C)c(C)c1	1.0%[59 µM]	·	-1.8%	-7.6%	·	23.1%
COc1ccc(Cl)cc1-c1n[nH]c(=S)o1	?	16.4	-5.4%	-28.8%	-0.7	28.9%
CN1CCOc2ccc(S(=O)(=O)N3CCN(S(=O)(=O)c4c(F)cccc4F)CC3)cc21	7.8%[12.7 µM]	·	12.7%	-13.7%	·	·
COc1cc(/C=C/C(=O)c2ccc3c(c2)OCO3)cc(Cl)c1O	44.7µM*	-3.3	?	?	-2.0	?
c1coc(CNc2nc(N3CCCCC3)nc3ccccc23)c1	?	-7.9	?	-26.4%	0.3	1.8%
O=C1CCCC(O)=C1N=Nc1c(Cl)cc(Cl)cc1Cl	8.91µM*	-1.5	50.1µM*	?	5.9	10.1%
O=C(Nc1ccc(F)cc1F)c1cc(CN2CCOCC2)on1	0.9%[59 µM]	·	-8.4%	-11.3%	·	-4.2%
COc1ccc(-c2noc(CNC(=O)c3ccccc3Br)n2)cc1	-1.8%[59 µM]	·	-3.4%	-7.6%	·	53.0%
CCCCC(=O)NNC(=S)NC(=O)c1cccc([N+](=O)[O-])c1	·	-1.9	?	22.4µM*	1.7	?
C/C(=N\NC(=O)c1cc(-c2ccccn2)nc2ccccc12)c1cccc([N+](=O)[O-])c1	-29.7%	16.4	·	-13.3%	-12.2	38.0%
COc1ccc2oc(C(=O)OCC(=O)NCc3ccco3)c(C)c2c1	3.7%[0.501 µM]	-4.8	0.7%	-22.1%	-4.0	-24.3%
CCc1c(C)[nH]c2c1C(=O)C(CN1CCOCC1)CC2 (configuration not stated)	18.9µM*!	-0.6	·	-28.1%	1.9	4.9%
CCS(=O)(=O)N1Cc2ccccc2CC1C(=O)Nc1nnc(SCc2ccc(C#N)cc2)s1 (configuration not stated)	44.7µM*	-8.0	2.5%	-17.6%	-6.6	24.1%
C=C(C)C1CC=C(CN2CCN(Cc3ccccc3)CC2)CC1 (configuration not stated)	?	7.9	-35.4%	-21.8%	·	41.0%
CCN(c1cccc(C)c1)c1ncnc2nc[nH]c12	-25.0%	2.3	9.9%	-9.9%	6.2	56.7%
COCC(=O)Nc1ncc(S(=O)(=O)c2ccc([N+](=O)[O-])cc2)s1	35.5µM*	6.5	·	?	-3.4	7.3%
CC(=O)c1ccc(NC2=C(N3CCOCC3)C(=O)c3ccccc3C2=O)cc1	·	?	28.2µM*	39.8µM*	0.3	28.2µM*
CC(=O)Nc1ccc(NC(=O)Nc2cccc(Cl)c2)cc1	0.3%	2.7	5.0%	-8.7%	-1.6	16.3%
O=c1c(NCc2cccs2)nccn1-c1ccc(F)cc1	-9.8%[59 µM]	·	-20.2%	-17.9%	·	4.0%
CN1Cc2sc(NC(=S)NC(=O)c3ccccc3)c(C#N)c2CC1(C)C	10µM*	-14.3	44.7µM*	35.5µM*	-18.1	?
CCN(CC)N=Nc1[nH]nc2nc(C)cc(C)c12	·	2.6	-0.5%	-22.9%[11.4 µM]	-5.1	-11.1%
CCCc1nn2c(=O)cc(CSCC(=O)Nc3nnc(CC)s3)nc2s1	-4.1%[0.501 µM]	5.9	-6.2%	-17.8%	-18.8	46.0%
O=[N+]([O-])c1ccc(CN2CCN(c3ccc(F)cc3)CC2)o1	?	0.7	?	11.2µM*	-1.9	?
Cc1ccc(-c2nnn(CC(=O)N(Cc3ccc(F)cc3)C(C(=O)NC3CCCC3)c3ccncc3)n2)o1 (configuration not stated)	?	4.1	2.2%	-15.4%	-0.2	25.4%
CCn1c(SCc2ccc(F)cc2Cl)nnc1-c1nonc1NC(C)=O	1.0%[59 µM]	·	2.8%	-9.6%	·	28.6%
Cc1ccc2[nH]c(-c3cccc(F)c3)cc(=O)c2c1	0.282µM*!	-2.6	5.1%	-7.9%	3.2	44.5%
